High-throughput results as filed in PubChem.
AMA1-RON2 inh = qHTS for Inhibitors of AMA1-RON; Towards Development of Antimalarial Drug Lead: Primary Screen. Plasmodium falciparum AMA1 (3D7) - RON2 peptide interaction. AlphaScreen AMA1-biotinylated RON2 peptide binding. Potency, µM (top dose mostly 58.2 µM), without a hit: top-dose activity change, negative = inhibition, hits mostly inhibitors. 360,000 tested, 0.2% active. AID 720542, 2013;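 further: potency means the concentration at half of the fitted maximal effect; 0% = vehicle wells and -100% = peptide control; nearly all actives have a fitted effect of over 45% in size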
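AMA1 (3D7) with his tag at 25 nM final met compounds first, then biotinylated RON2 peptide at 25 nM; detection used donor plus acceptor beads, 10 µg/mL apiece, read by AlphaScreen after 30 min at room temperature.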
Pf growth 96h = Primary qHTS for delayed death inhibitors of the malarial parasite plastid, 96 hour incubation; 320,000 tested, 6.9% active; P. falciparum luciferase reporter growth, 96 h; Potency, µM (highest dose often 28.7 µM), without a hit: top-dose activity change, negative = inhibition, most hits filed as inhibitors; further: potency means the concentration at half of the fitted maximal effect; on the % scale 0 is the no-effect control and ±100 the full control effect
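Plates of compound plus infected erythrocytes (2% hematocrit, 0.05% parasitemia final) incubate 96 hours, 37 C, 5% CO2. Detection reagent added; reduced luminescence from the parasites' luciferase reporter flags inhibition.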
CHX counter = Cycloheximide Counterscreen for Small Molecule Inhibitors of Shiga Toxin; 300,000 tested, 12% active; max response, %; cell reporter, cycloheximide protein synthesis inhibition counterscreen; in the data active means max response mostly above about 13%, no sharp cut-off; inactive means mostly below about 14%; further: read at 38.3 µM for the half of the compounds with a filed dose; 0% is about no effect
SARS PLpro yeast = qHTS of Yeast-based Assay for SARS-CoV PLP | S. cerevisiae expressing SARS-CoV PLpro, growth rescue | Potency, µM (top dose mostly 32.9 µM), for inactives: at the top dose activity, positive = growth rescue, actives largely listed as activators | 330,000 tested, 0.19% active | AID 485353, 2010; calls by dose curve; further: potency means the concentration at half of the fitted maximal effect; 0% is about no effect; nearly all actives have a fitted effect of over 55% in size
Pf growth 48h = Primary qHTS for delayed death inhibitors of the malarial parasite plastid, 48 hour incubation; P. falciparum luciferase growth in erythrocytes, 48 h; 310,000 tested, 5.9% active; Potency, µM (series often up to 28.7 µM), without a hit: top-dose activity change, negative = inhibition, actives largely listed as inhibitors; AID 504832, 2011; further: potency means the concentration at half of the fitted maximal effect; on the % scale 0 is the no-effect control and ±100 the full control effect
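Firefly luciferase activity from engineered P. falciparum reports growth; inhibitors lower the luminescent signal. Cultures contained 2% hematocrit erythrocytes at 0.1% final parasitemia.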
Shiga toxin inh = A qHTS for Small Molecule Inhibitors of Shiga Toxin | Vero cells, Shiga toxin protein synthesis inhibition reporter | inhibition, % at 38.7 µM | 290,000 tested, 9.2% active | AID 2315, 2010; in the data active means inhibition mostly above about 28%, no sharp cut-off; inactive means mostly below about 43%; further: 0% is about no effect
* hit, by the source's call; i = inactive; ? = inconclusive; nt = no result shown. Hits are enriched below; roughly 19% of the tested compounds scored in any of these assays. Unless noted, the call rests on the fitted dose curve; in most records, active means well fitted curve in the direction sought with a large enough effect; inconclusive means small, poorly fitted or top-dose-only effect, or another doubt; inactive means no such curve, though single readings can be large; an effect the other way counts as inactive or inconclusive.

SMILES	AMA1-RON2 inh	Pf growth 96h	CHX counter	SARS PLpro yeast	Pf growth 48h	Shiga toxin inh
COc1ccc(OC)c(-c2cc(C(=O)NCCCn3ccnc3)no2)c1	-6%	?	-5	-2%	?	20
CCCOc1ccc(-c2nc(C#N)c(N3CCN(CC)CC3)o2)cc1	-20%	10µM*	-1	-4%	?	-2
Cc1c(C(=O)N(C)C(C)c2ccccn2)oc2c(F)cccc12 (configuration not stated)	-3%	11%	51*	1%	0%	75*
CCCc1nc2ccccc2c(C(=O)OCC(=O)NCc2ccc3c(c2)OCO3)c1CC	6%	8.3µM*	1	-32%	10µM*	-22
CCCC(=O)c1c[nH]c(C(=O)NCCCN2CCOCC2)c1	10%	-20%	-5	0%	?	-16
Cc1cccc(CSc2nnc(-c3ccco3)n2C)c1	-12%	nt	22*	-4%	-24%	42
COc1ccc(OC)c(NC(=O)c2ccc3c(c2)C(=O)N(CC2CCCO2)C3=O)c1 (configuration not stated)	-21%	9%	-1	0%	23%	-5
CCCCNC(=O)Nc1ccc2c(c1)N(C)C(=O)c1ccccc1S2	-2%	3.3µM*	2	1%	?	-6
COc1ccc(C(=O)NCC(c2cccs2)N2CCc3ccccc32)c(OC)c1 (configuration not stated)	-18%	5.2µM*	nt	0%	10µM*	nt
CN(C)c1ccc(NC(=O)c2ccc(Cn3cc([N+](=O)[O-])cn3)cc2)cc1	-29%	9%	50*	-2%	17%	108*
O=C(NCc1ccccn1)C1CCN(C2CCN(Cc3cccc(F)c3)CC2)CC1	29%	nt	nt	nt	nt	nt
COCCCN(CC(=O)O)S(=O)(=O)c1cccc(Cl)c1	-11%	16%	-1	1%	5%	-14
CCOc1ccc(N=C2NC(=O)C(CC(=O)Nc3ccccc3)S2)cc1 (configuration not stated)	0%	5%	7	1%	8.3µM*	1
COCc1c(C(=O)Nc2ccc(Cl)cc2F)oc2ccccc12	4%	68%	29*	-6%	76%	185*
Cc1ccc(C(=O)NCCSC(C)(C)C)cc1[N+](=O)[O-]	-1%	-17%	54*	-18%	32%	95*
Cc1ccc(CS(=O)(=O)Cc2ccc(C(=O)NCc3ccccn3)o2)cc1	8%	-40%	-1	-3%	?	-3
COc1ccccc1C1NC(=O)NC(C)=C1C(=O)OCC1CCCCC1 (configuration not stated)	-10%	nt	nt	nt	nt	nt
COc1ccccc1NC(=O)COC(=O)C1CC2CCCC(C1)C2=O (configuration not stated)	-5%	nt	nt	2%	nt	nt
CC1=Nc2ccccc2N=C(N)C1c1ccccc1 (configuration not stated)	-8%	12%	40*	-6%	62%	67*
COC(=O)c1cccc(NC(=S)NCCC2=CCCCC2)c1	34%	12µM*	7	0%	20%	23
Cc1ccc(OCC(=O)NCCO)cc1C	0%	1.3µM*	7	1%	nt	-1
CCC/C=C/c1ccc(CN2C(CC(C)C)C(=O)N(Cc3cn(Cc4ccco4)nn3)CCS2(=O)=O)cc1 (configuration not stated)	3%	nt	nt	nt	nt	nt
O=C(Nc1cccc(-c2nc3ccccc3s2)c1)C1=COCCO1	5%	168%	44*	-20%	84%	50*
COc1ccc2[nH]c(C(=O)N(C)c3ccc(F)cc3F)cc2c1	-2%	-5%	9	-1%	-2%	18
O=C(NCCc1ccccn1)c1ccc(OC2CCN(CCc3ccccc3)CC2)cc1	128%	8%	42*	-3%	45%	65*
SMILES	AMA1-RON2 inh	Pf growth 96h	CHX counter	SARS PLpro yeast	Pf growth 48h	Shiga toxin inh
Cc1ccc(NC(=O)CN(C)S(=O)(=O)c2cccc3cccnc23)cc1	3%	3%	-8	2%	nt	-13
CCOC(=O)c1cnc2c(ccc3ccccc32)c1NCCCN(C)C	0%	?	33*	-7%	4.1µM*	131*
Oc1ccc(Cl)cc1	3%	-16%	nt	0%	-1%	nt
COc1ccc2nc(-c3ccccc3)cc(OC)c2c1	3%	109%	58*	-2%	40%	65*
O=C(O)C1Cc2c([nH]c3ccccc23)C(c2ccc3c(c2)OCO3)N1 (configuration not stated)	18%	9.3µM*	1	0%	3%	-3
COC(=O)c1ccc(NC(=S)NCCC2=CCCCC2)cc1	5%	?	4	4%	34%	10
O=C(N/N=C/c1cccnc1)c1cc(-c2ccccc2OCc2ccccc2)n[nH]1	47%	?	-2	-2%	10µM*	26
CCN(CC)c1ccc(-c2nnc(SCC(=O)N(CCOC)c3c(N)n(CC(C)C)c(=O)[nH]c3=O)o2)cc1	-7%	?	nt	-1%	1.7µM*	nt
CCN(CC)C(=O)COc1ccc(/C(C)=N/Nc2ncc(Cl)cc2Cl)cc1	39%	22%	28*	-1%	-15%	66*
O=C(NCCCn1ccnc1)c1ccc(S(=O)(=O)N2CCOCC2)cc1	1%	12%	-3	6%	6%	-13
O=C1CN(C(=O)CNCc2ccccc2)c2ccccc2N1	?	-3%	-3	1%	9%	-9
Cc1ccc2nc(NC(=O)CNS(=O)(=O)c3ccc(Br)s3)sc2c1	16%	30%	22*	1%	67%	15
O=C(NCc1ccccn1)Nc1cccc(NC(=O)NCc2ccccn2)c1	22%	?	5	6%	3%	12
COc1ccccc1OCCNC(=O)c1ccc(NC(=O)CC2SC(N3CCCC3)=NC2=O)cc1 (configuration not stated)	-12%	nt	nt	nt	nt	nt
O=C(NCc1ccccc1Cl)C1CCC(=O)N(CC2CCCCC2)C1 (configuration not stated)	-10%	16%	10	-5%	3%	-29
O=C(NCc1nc2ccccc2[nH]1)C1=C[C@H](c2ccccc2)C[C@H](OCc2ccc(CO)cc2)O1	45%	1.7µM*	15*	1%	1µM*	29
C=CCN1C(=O)c2ccc(C(=O)N3CCC(C(N)=O)CC3)cc2C1=O	5%	6%	-3	-1%	8%	-6
Cc1ccc(-n2c(C)c(C)c3c(NCCO)ncnc32)cc1	18%	32%	40*	-1%	71%	61*
